Reference: PubChem BioAssay (NCI)
“And” between values parts separate entries of the source, which are not always exact repeats. Identical values can stand only once. This is part of a sample that, as a whole, favours compounds with a hit. Of some 83,000 tested, about 20% had one in any assay.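 48-hour exposure, single concentration, 96-well plates; percent growth endpoint where 0 means no net growth. Active: below 10.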 The source made the active and inactive calls. Where a SMILES comes first, the peptide text is derived from it. [ ]: non-standard residue; d: D form. ξ: configuration not given here. ξD = NC(CC(=O)O)C(=O)O

Each molecule was assayed on SK-MEL-5 melanoma (assay: NCI-60 one-dose screen, 48 h (100 = growth as untreated, 0 = no growth, -100 = all killed)). Conditions: 10 µM unless noted.
Protocol: Growth inhibition of the SK-MEL-5 human tumor cell line is measured as a screen for anti-cancer activity. Cells are grown in 96 well plates and exposed to the test compound for 48 hours. Compounds are tested at a single concentration, which is 10^-5 M for most compounds. The reported endpoint is percent growth (GI% or GIPRCNT), where numbers from 0 - 100% represent growth inhibition, and numbers from -100% - 0 represent cell death. For example, a value of 40 represents 60% growth inhibition. A value of 0 means no net growth occurred over the course of the experiment. A value of -40 indicates 40% of cells at the beginning of the experiment died by the end of the experiment. A value of -100 means all cells are dead at the end of the experiment.
NCI-60 Human Tumor Cell Lines Screen was performed using the standard one-dose NCI protocol, which is described in more detail at https://dtp.cancer.gov/discovery_development/nci-60/default.htm.
Compounds with GIPRCNT values below 10 were considered active. Activity score was based on GIPRCNT using the following formula: […]
Score is 0 for GIPRCNT values of 100 or above, 50 for GIPRCNT values of 0, and 100 for GIPRCNT values of -100.

| Compound | growth |
| --- | --- |
| CN(C)c1ccc(/C=C/c2nccc3ccccc23)cc1 | 86.7% (inactive) |
| Nc1cccc2cccc([N+](=O)[O-])c12 | 111% (inactive) |
| CCOc1ccc(C(CN2CCOCC2)C(C)=O)cc1OC (stereo not given) | 93.6% (inactive) |
| O=C(O)c1cc2c(s1)C(=O)c1sccc1C2=O | -100% (active) |
| CN1CSC(=S)N(Cc2ccccc2)C1 | 96.8% (inactive) |
| CCCCCCCCc1cc(Cl)c(O)c(Cl)c1 | 108% (inactive) |
| CCOC(=O)c1cc(CC)sc1NC(=O)CC(C)=O | 54.3% (inactive) |
| COc1cc(NCc2ccc3nc(N)nc(N)c3c2C)cc(OC)c1OC (tested in a mixture with another compound) | 21.1% (inactive) |
| COc1cc(-c2ccc(-[n+]3nc(-c4ccc([N+](=O)[O-])cc4)nn3-c3ccc([N+](=O)[O-])cc3)c(OC)c2)ccc1-[n+]1nc(-c2ccc([N+](=O)[O-])cc2)nn1-c1ccc([N+](=O)[O-])cc1 | 47.4% (inactive) |
| CCN(CC)CCNc1ccc([N+](=O)[O-])c2sc3ccccc3c(=O)c12 | 21.1% (inactive) |
| CCOc1ccc(C(C[N+](=O)[O-])Sc2ccccc2N)cc1 (stereo not given) | 40.9% (inactive) |
| O=C1C=CC(=O)N1c1ccc(O)cc1 | 102% (inactive) |
| CC(=O)c1ccc2c(c1)CCc1ccccc1-2 | 99.6% (inactive) |
| COc1ccc(C(OCC2OC(n3ccc(NC(=O)c4ccccc4)nc3=O)C(O)C2O)(c2ccccc2)c2ccccc2)cc1 (stereo not given) | 24.2% (inactive) |
| OC(c1cc(-c2ccc(C(F)(F)F)cc2)nc(C(F)(F)F)c1)C1CCCCN1 (stereo not given) | -91.6% (active) and -98.8% (active) and 6.65% (active) |
| COc1cc(/C=C2\SC(=S)N(/C=C/c3nc4ccccc4[nH]c3=O)C2=O)cc(OC)c1OC | 82.7% (inactive) |
| OC(CSc1ccccc1)CN1CCN(c2ccc(Cl)cc2)CC1 (stereo not given) | 89.2% (inactive) |
| CN(Cc1ccccc1)c1ccc(SC#N)cc1 | 98.2% (inactive) |
| C=C(C(N)=O)C(N)C(=O)O (stereo not given) | 103% (inactive) |
| CC12CCC(O)CC1=CCC1C2CCC2(C)C3=NN=CC3CC12 (stereo not given) | 96.4% (inactive) |

| Compound | growth |
| --- | --- |
| CN1CCC(c2ccccc2)(c2ccccc2)C(=O)C1 | 97.7% (inactive) |
| O=[N+]([O-])c1ccc(Oc2ccccc2Cl)c([N+](=O)[O-])c1 | 95.1% (inactive) |
| Cc1cc(Br)c2nsnc2c1[N+](=O)[O-] | 54.1% (inactive) |
| O=C(c1ccccc1)C(Br)C(Br)c1ccccc1 (stereo not given) | 107% (inactive) |
| NC(=S)Nc1ccc2c(c1)Cc1ccccc1-2 | 88.9% (inactive) |
| CC1CC(C)(C)OB(OC(C)CC(C)(C)OB2OC(C)CC(C)(C)O2)O1 (stereo not given) | 101% (inactive) |
| O=C(c1ccccc1)C(Br)[N+](=O)[O-] (stereo not given) | 102% (inactive) |
| CCCCCCCCCCCC1=NCCCN1CCCC | 95.8% (inactive) |
| CCC(C)(O)Cc1ccc(Cl)cc1 (stereo not given) | 91.6% (inactive) |
| NC(CS/C(Cl)=C/Cl)C(=O)O (stereo not given) | -60.9% (active) |
| Oc1ccc2ccccc2c1N=Nc1nccs1 | 74.7% (inactive) |
| C(=N\Nc1ccc2ccccc2n1)/c1ccccn1 | -10.8% (active) |
| NCC(=O)NC(CC(=O)O)C(=O)O (stereo not given) (H-Gly-[ξD]-OH) | 101% (inactive) |
| Cn1c(-c2ccccc2)c(/C=C/C2=[N+](C)c3ccccc3C2(C)C)c2ccccc21 | -98.4% (active) |
| COC(=O)C(=[N+]=[N-])C(=O)c1ccc([N+](=O)[O-])o1 | 93.6% (inactive) |
| Cc1ccc2c(c1)sc(-c1ccc(N(C)C)cc1)[n+]2C | -76.6% (active) |
| N#CC(I)CS(=O)(=O)c1ccccc1 (stereo not given) | 97.5% (inactive) |
| CCCCCCCCCCCCCCCc1ccc(C(=O)C[n+]2ccccc2)cc1 | -31.6% (active) |
| OCCOSCCO | 101% (inactive) |
| Cc1ccc(Nc2ccc(O)c3c2C(=O)c2c(O)ccc(Nc4ccc(C)cc4)c2C3=O)cc1 | 91.7% (inactive) |
